Test results: PMC5540273 (PLoS ONE, 2017)

Assays:
Details in all cases: concentration: 1 μM,replicates: in singlicate; n = 1
TESK1 = test system: TESK1
TGFBR1 = test system: TGFBR1
TGFBR2 = test system: TGFBR2
TIE1 = test system: TIE1
TIE2 = test system: T1, TIE2
T1 construct: gene TEK

TLK1 = test system: TLK1
TLK2 = test system: TLK2
TNIK = test system: TNIK
TNK1 = test system: TNK1
TNK2 = test system: TNK2
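Note: KINOMEscan kinase panel screen.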

Row | Compound | %Inh (TESK1) | %Inh (TGFBR1) | %Inh (TGFBR2) | %Inh (TIE1) | %Inh (TIE2) | %Inh (TLK1) | %Inh (TLK2) | %Inh (TNIK) | %Inh (TNK1) | %Inh (TNK2)
1 | Cl.c1ccc(Oc2ccc(Nc3ccnc4cc(-c5ccc(CN6CCNCC6)o5)ccc34)cc2)nc1 [GW567142] | 0% | 21% | 0% | 0% | 0% | 9% | 1% | 0% | 61% | 38%
2 | CCNCC(Cc1ccccc1)NC(=O)c1cc(Br)c(-c2ccnc3[nH]ccc23)s1.Cl.Cl (stereo not drawn) [GSK1383280] | 24% | 0% | 0% | 75% | 0% | 18% | 16% | 50% | 0% | 10%
3 | Cc1n[nH]c2cc(Nc3ccnc(Nc4cccc(CN5CCOCC5)c4)n3)ccc12 [GW682569] | 27% | 54% | 84% | 45% | 2% | 9% | 2% | 25% | 33% | 10%
4 | CC(C)c1nc(-c2cccc(NS(=O)(=O)c3ccccc3)c2)c(-c2ccnc(Nc3ccc4c(c3)CN(C)CC4)n2)s1 [GSK1649598] | 97.5% | 94.1% | 94.8% | 91.5% | 99% | 41% | 33% | 93.7% | 100% | 96.2%
5 | COc1cccc(CNC(=O)NC2CCN(c3ccnc(Nc4cc(OC)c(OC)c(OC)c4)n3)C2)c1 (stereo not drawn) [GSK1379765] | 40% | 24% | 0% | 100% | 0% | 0% | 0% | 0% | 0% | 8%
6 | CCn1c(-c2nonc2N)nc2cncc(CNC3CCNCC3)c21.Cl [SB-747651] | 20% | 10% | 0% | 5% | 0% | 0% | 0% | 0% | 0% | 8%
7 | Cl.Cl.NC[C@H](CC1CCCCC1)NC(=O)c1ccc(-c2ccnc3[nH]ccc23)s1 [GSK1581428] | 0% | 0% | 0% | 100% | 0% | 1% | 4% | 12% | 0% | 0%
8 | CNC(=O)c1ccccc1Nc1nc(Nc2cccc(CS(C)(=O)=O)c2)ncc1C.O=CO [GSK1520489] | 64% | 81% | 37% | 95% | 95% | 22% | 0% | 62% | 100% | 98.9%
9 | CCn1c(-c2nonc2N)nc2cncc(Br)c21 [SB-738004] | 19% | 0% | 0% | 0% | 0% | 9% | 6% | 18% | 0% | 0%
10 | O=C(Nc1n[nH]c2cc(-c3ccco3)ccc12)C1CC1 [SB-737447] | 0% | 6% | 0% | 17% | 3% | 20% | 0% | 65% | 0% | 0%
11 | O=C(Nc1cccc(C(F)(F)F)c1)c1cccc(Oc2ccc3nccn3n2)c1 | 7% | 0% | 0% | 39% | 0% | 3% | 0% | 0% | 36% | 0%
12 | CCOC(=O)N1CCC(n2cnc(-c3ccc(F)cc3)c2-c2ccnc(N)n2)CC1 [SB-219952] | 12% | 23% | 10% | 12% | 10% | 26% | 2% | 32% | 21% | 12%
13 | N#Cc1cccc(C(=O)NC2CCN(c3ccnc(Nc4ccc(F)cc4)n3)C2)c1 (stereo not drawn) [GSK1379708] | 13% | 4% | 0% | 3% | 0% | 0% | 0% | 0% | 0% | 4%
14 | O=C(Nc1ccccc1)c1cccc(Oc2ccc3nccn3n2)c1 | 0% | 0% | 0% | 94.1% | 0% | 100% | 0% | 0% | 33% | 0%
15 | Cn1cc(-c2cccc3c(N)c(C(N)=O)nnc23)cn1 | 0% | 0% | 16% | 6% | 1% | 2% | 0% | 5% | 0% | 0%
16 | Cn1ccc2ncnc(Oc3ccc(NC(=O)Nc4cc(C(C)(C)C)on4)c(Cl)c3)c21 | 0% | 13% | 0% | 88% | 97.1% | 15% | 0% | 92.5% | 0% | 0%
17 | COc1cc(Nc2nccc(N3CCC(NC(=O)c4cccc(C#N)c4)C3)n2)cc(OC)c1OC (stereo not drawn) [GSK1379751] | 19% | 4% | 0% | 32% | 0% | 4% | 0% | 0% | 98.9% | 10%

Row | Compound | %Inh (TESK1) | %Inh (TGFBR1) | %Inh (TGFBR2) | %Inh (TIE1) | %Inh (TIE2) | %Inh (TLK1) | %Inh (TLK2) | %Inh (TNIK) | %Inh (TNK1) | %Inh (TNK2)
18 | NC(=O)Nc1sc(-c2ccc(F)cc2)cc1C(N)=O [GW789449] | 24% | 27% | 0% | 0% | 12% | 4% | 0% | 33% | 32% | 26%
19 | Cn1ccc2ncnc(Oc3ccc(NC(=O)Nc4cccc(C(F)(F)F)c4)c(Cl)c3)c21 | 0% | 17% | 0% | 85% | 94.8% | 74% | 0% | 18% | 6% | 0%
20 | COC(=O)c1cccc(NC(=O)NC2CCN(c3ccnc(Nc4cc(OC)c(OC)c(OC)c4)n3)C2)c1 (stereo not drawn) [GSK1379767] | 19% | 0% | 0% | 19% | 4% | 14% | 15% | 0% | 0% | 4%
21 | c1ccc(Oc2ccc(Nc3ccnc4ccc(-c5ccccn5)cc34)cc2)cc1 [GW407034] | 29% | 10% | 0% | 2% | 2% | 0% | 0% | 0% | 28% | 23%
22 | COc1cc2ncn(-c3cc(OCC4CCCCC4)c(C(N)=O)s3)c2cc1OC [GSK204559] | 18% | 0% | 0% | 19% | 0% | 6% | 12% | 58% | 5% | 4%
23 | COc1cc2c(Nc3ccc(NC(=O)c4ccccc4)cc3)ncnc2cc1OCCCN1CCOCC1 [GSK301329] | 37% | 0% | 0% | 24% | 0% | 0% | 0% | 0% | 56% | 66%
24 | O=C(Nc1cccc(Oc2ccc3nccn3n2)c1)Nc1cccc(C(F)(F)F)c1 | 11% | 4% | 0% | 75% | 5% | 14% | 0% | 51% | 26% | 0%
25 | CN1CCN(CCCNc2nccc(-c3c(-c4ccc(F)cc4)nn4cc(C(N)=O)ccc34)n2)CC1 [GW622475] | 23% | 92.3% | 77% | 6% | 0% | 39% | 0% | 76% | 0% | 13%
26 | Cc1cccc2c(-c3ccncc3)c(-c3ccc(F)cc3)nn12.Cl [GW461487] | 0% | 8% | 0% | 0% | 0% | 10% | 2% | 7% | 0% | 9%
27 | CS(=O)c1ccc(-c2coc3ccc(-c4n[nH]c(=O)o4)cc23)cc1 (stereo not drawn) | 0% | 24% | 18% | 0% | 10% | 35% | 0% | 0% | 0% | 0%
28 | C[C@@H]1CNc2c(sc3ccc4nc(-c5ccc(O)cc5)ccc4c23)C(=O)N1 | 8% | 1% | 60% | 0% | 25% | 24% | 0% | 42% | 14% | 0%
29 | COc1cccc(C2=C(Nc3cccc(Cl)c3)C(=O)NC2=O)c1 [SB-341556] | 17% | 12% | 0% | 4% | 0% | 38% | 29% | 0% | 32% | 15%
30 | CC(C)S(=O)(=O)N1CCN(Cc2ccc3c(c2)nc(NC(=O)c2ccsc2)n3C[C@H](O)c2ccccc2)CC1 [GW635815] | 37% | 0% | 0% | 28% | 0% | 0% | 0% | 65% | 79% | 19%
31 | COC(=O)c1cccc(NC(=O)NC2CCN(c3ccnc(NCc4ccc(F)cc4)n3)CC2)c1 [GSK1379860] | 16% | 25% | 0% | 0% | 0% | 0% | 0% | 0% | 0% | 15%
32 | Cc1nnc(-c2ccc3occ(-c4ccc(S(C)=O)cc4)c3n2)o1 (stereo not drawn) | 0% | 0% | 0% | 0% | 0% | 3% | 0% | 1% | 0% | 0%
33 | C[C@@H](Oc1cc(-n2cnc3cc(-c4cnn(C)c4)ccc32)sc1C(N)=O)c1ccccc1Cl [GSK580432] | 37% | 0% | 0% | 94.2% | 82% | 0% | 0% | 48% | 59% | 64%
